From PubChem BioAssay AID2685 (National Center for Advancing Translational Sciences (NCATS), 2010)
About 2,100 (0.66%) of roughly 320,000 compounds were called active. About 53% were inconclusive and are not listed. The sample holds actives, similar compounds and a random draw of the others, so the mix is not that of the screen. Calls follow the shape of the dose curve; as a rule, active = well fitted inhibition curve with a large enough effect in the signal ratio, with a control signal flat (not every such curve was filed as active); inconclusive = small, poorly fitted or top-dose-only effect, or effect the other way, or a change in a side signal; inactive = flat fitted curve, though single readings scatter; the % refers to the signal ratio.

Test: qHTS Assay for Lipid Storage Modulators in Drosophila S3 Cells;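 as to cell number change: cells counted by Cell Tracker Red CMTPX staining in the red channel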; as to lipid storage change, negative = inhibition: % is scaled to controls: 0 for no effect and ±100 for the full control effect
Details: BODIPY lipid droplet fluorescence, 18-24 h, cells fed with added oleic acid; cell number change: measured here: cell count max response; series mostly up to 46.1 µM
How it was run: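 Drosophila S3 cells loaded with oleic acid (400 uM, as added) and compounds at several concentrations; lipid droplets imaged by 488-nm laser-scanning cytometry, 500–530 nm intensity and object ratio to cell channel. Percent activity normalized to 20 uM Triacsin C.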
Potency is read from the fitted curve at half-maximal effect.

Row | SMILES | Potency | cell number change [%] | lipid storage change, negative = inhibition
1 | CCn1c2ccccc2c2cc(NC(=O)CN(C)CC(=O)Nc3ccc(N4CCOCC4)cc3)ccc21 |  | -4.9 | -0.511% [at 9.22 µM] (inactive)
2 | Cc1cc(NC(=O)c2ccc([N+](=O)[O-])cc2)no1 | 0.58 µM (active) | -11.8 | 
3 | CS(=O)(=O)N1CCN(c2ccc(C(=O)N3CCOCC3)cc2[N+](=O)[O-])CC1 | inactive | 10.2 | 
4 | Fc1cccc(Cl)c1Cn1nnc2c(NCc3ccccn3)ncnc21 | inactive | -17.4 | 
5 | CCC1CN(C(=O)N2CCC(C(=O)NCc3ccc(OC)cc3OC)CC2)c2ccccc2O1 (stereo not given) | inactive | 4.13 | 
6 | CC(=O)NC(Cc1ccc(C)cc1)C(=O)NC1CCN(C(=O)NCc2ccccc2)CC1 (stereo not given) | inactive | 13.3 | 
7 | Cc1nc2c(sc3nc(N4CCOCC4)c4c(c32)CC(C)(C)OC4)c(-c2ccccc2)c1C(=O)O | inactive | 21 | 
8 | CCn1c(=O)c(=O)[nH]c2c(=O)oc3ccc(S(=O)(=O)Nc4ccccc4)cc3c21 | 13 µM (active) | -26.4 | 
9 | CN(C)c1ccc(NC(=O)CN2CCC(N3CCCCC3)CC2)cc1 | 23.1 µM (active) | -25.9 | 
10 | COc1ccc(O)c(-c2cc(-c3ccccc3Cl)[nH]n2)c1 | 3.66 µM (active) | -20.4 | 
11 | Cc1cc(C)cc(-n2ccn(CC(=O)NCCc3ccccc3)c(=O)c2=O)c1 | inactive | -3.95 | 
12 | CCCCNC(=O)COc1ccccc1C(=O)c1cc(C#N)c(=O)n(CCOC)c1 | inactive | 1.51 | 
13 | CC(=O)Nc1cc2cc(NS(=O)(=O)c3ccc(Cl)cc3)ccc2oc1=O | inactive | 9.39 | 
14 | Cc1ccc(-n2nc3c(=O)n(CC(=O)NCCCc4ccccc4)nc(C)c3c2C)cc1 | 18.4 µM (active) | 21 | 
15 | Cn1c(=O)c2sccc2n2c(CCCC(=O)NCc3ccc4c(c3)OCO4)nnc12 | inactive | -24.9 | 
16 | CC1CCCN(CCC(=O)c2ccc(Br)cc2)C1 (stereo not given) | inactive | -9.39 | 
17 | CCC(=O)Nc1ccc(NC(=O)CSc2nc3cc4c(cc3cc2C)CCC4)cc1 | inactive | 0.207 | 
18 | COc1ccc(NS(=O)(=O)c2ccc(N)c(C(=O)O)c2)cc1 | 20.6 µM (active) | 1.73 | 
19 | O=S(=O)(CCc1nc2ccccc2s1)c1ccc(Cl)cc1 | inactive | 17.6 | 
20 | COC(=O)C(NC(=O)c1ccccc1Cl)(Nc1ncc(S(=O)(=O)c2ccc([N+](=O)[O-])cc2)s1)C(F)(F)F (stereo not given) | 20.6 µM (active) | 9.68 | 
21 | COc1cccc(-c2nc(=S)c3c(o2)CCCC3)c1 | inactive | 9.57 | 
22 | O=C(CC1C(=O)NCCN1Cc1c(F)cccc1Cl)NCCCn1ccnc1 (stereo not given) | inactive | 8.35 | 
23 | COc1ccccc1C(=O)Nc1sc2c(c1C(N)=O)CCCC2 | inactive | -22.3 | 

Row | SMILES | Potency | cell number change [%] | lipid storage change, negative = inhibition
24 | O=C(COC(=O)C1COc2ccccc2O1)Nc1cccc(Cl)c1 (stereo not given) | inactive | -13.4 | 
25 | N=c1oc2ccccc2cc1C(=O)Nc1ccc(F)cc1 | inactive | 0.805 | 
26 | O=C(Cn1nnc(-c2cccs2)n1)NCc1ccco1 | inactive | 14.3 | 
27 | O=C(COC(=O)Cn1cnc2ccccc21)NCc1ccc(F)cc1 | inactive | 21.3 | 
28 | CN(Cc1c(F)cccc1Cl)C(=O)c1ccc2ccccc2n1 | inactive | 19.7 | 
29 | COc1ccc([N+](=O)[O-])cc1NC(=O)c1cccnc1 | inactive | 9.82 | 
30 | CCCOc1ccc(C2NC(=O)CCC2[N+](=O)[O-])cc1 (stereo not given) | inactive | -7.92 | 
31 | NC(=O)c1cc(C(=O)Cc2ccc(Cl)cc2)c[nH]1 | inactive | 23.6 | 
32 | COc1ccc(NS(=O)(=O)c2cccc(C(=O)N/N=C(\C)c3ccc(-n4ccnc4)cc3)c2)cc1 | inactive | 11.3 | 
33 | CCC(=O)Oc1ccc2c(=O)c(-c3ccc4ccccc4n3)c(CC)oc2c1C | inactive | 1.88 | 
34 | Cc1ccc(-n2c(N)cc(=O)nc2SCC(=O)NC2CCCCC2)cc1C | inactive | -3.12 | 
35 | COc1ccc(S(=O)(=O)N2CCCC(C(=O)NCc3ccc4c(c3)OCO4)C2)cc1 (stereo not given) | inactive | 4.03 | 
36 | CCCOC(=O)Cn1c(=O)c2cc3c(=O)n(CC(=O)OCCC)c(=O)c3cc2c1=O | inactive | -10.2 | 
37 | CCNc1nc(NCC)n2c(SCC(=O)O)nnc2n1 | 29.1 µM (active) | -12 | 
38 | COc1ccccc1N1CCN(C(c2cccs2)c2nnnn2C2CCCC2)CC1 (stereo not given) | inactive | -7.64 | 
39 | COc1ccc(-c2ccc3ccccc3n2)cc1 | inactive | -4.92 | 
40 | COc1ccc(/C(C)=N/NC(=O)CNC(=O)c2cccnc2)cc1 | inactive | 7.78 | 
41 | Cc1ccc2c(c1)S/C(=C\c1cccc[n+]1C)N2CCO | inactive | -6.57 | 
42 | CC1CN(S(=O)(=O)c2cccc(C(=O)Nc3ccccc3N3CCOCC3)c2)CC(C)O1 (stereo not given) | inactive | -20.3 | 
43 | Cc1c(C)n(C)c2ccc(C(=O)NCCCN3CCN(c4ccc(F)cc4)CC3)cc12 | inactive | 4.18 | 
44 | O=C1c2ccccc2C(=O)c2c1cccc2N1CCN(Cc2ccccc2)CC1 | 18.4 µM (active) |  | 
45 | Cc1cccc(C)c1NC(=O)Cn1c(=O)n(CCCC(=O)NC2CCN(Cc3ccccc3)CC2)c(=O)c2ccccc21 | 4.11 µM (active) | -10.3 | 
46 | COc1ccc(NC(=O)N2CCCC(C(=O)NC(C)C)C2)cc1 (stereo not given) | inactive | 10.2 | 

Row | SMILES | Potency | cell number change [%] | lipid storage change, negative = inhibition
47 | CS(=O)(=O)NCCCCNc1ccc(C(F)(F)F)cc1[N+](=O)[O-] | inactive | 4.42 | 
48 | CC1(C)c2ssc(=S)c2-c2ccccc2N1C(=O)c1ccco1 | 8.2 µM (active) | 1.38 | 
49 | CCOc1ccc(S(=O)(=O)NC2CCCC2)cc1 | inactive | 13.5 | 
50 | O=C(NC(Cc1ccccc1)C(=O)O)/C(=C/c1ccco1)NC(=O)c1cccc(Br)c1 (stereo not given) | inactive | -18 | 
51 | Cc1cc(SCC(=O)Nc2cccc(S(N)(=O)=O)c2)c(C)cc1Br | inactive | 15.2 | 
52 | CCc1cccc(CC)c1NC(=O)C1SC(=Nc2ccccc2C)C(c2nc3ccccc3s2)=C1N (stereo not given) | inactive |  | 
53 | CCC(=O)Nc1ccc(-c2nnc(SCC(=O)Nc3nccs3)n2C)cc1 | inactive | 0.852 | 
54 | CCOc1ccc(NS(=O)(=O)c2c(C)nc3sccn3c2=O)cc1 | inactive | -0.288 | 
55 | Cc1[nH]c2ccccc2c1/C=N/NC(=O)C1CC1(c1ccccc1)c1ccccc1 (stereo not given) | inactive | -28.5 | 
56 | COC(=O)C1=C(C)N(Cc2ccccc2)C(=NCc2cccc(Cl)c2)N[C@H]1c1cccc(F)c1 | 20.6 µM (active) | -27.7 | 
57 | CC1=NN(C(C#N)c2ccc(F)cc2)C(c2ccccc2)C1 (stereo not given) | inactive | -11.4 | 
58 | COC(=O)c1sc(=S)n(-c2cccc(Cl)c2)c1N | inactive | -15.4 | 
59 | CC(C)(C)CC(=O)Nc1nnc(C(F)(F)F)s1 | inactive | 0.161 | 
60 | CCOc1ccc(C2c3[nH]c4ccccc4c3C[C@H]3C(=O)N(C4CC4)CC(=O)N23)cc1OC (stereo not given in full) | inactive | 5.07 | 
61 | Cc1cc(C)cc(OCCNC(=O)c2ccc(Br)cc2)c1 | inactive | 5.31 | 
62 | COc1cccc(CN2CC(C(=O)N3CCOCC3)CCC2=O)c1 (stereo not given) | inactive | -3.29 | 
63 | OC(COc1ccc(OCC(O)CN2CCCCCC2)cc1)CN1CCCCCC1 (stereo not given) | inactive | -8.16 | 
64 | CCC1C(=O)N=C(SCC(=O)Nc2ccc(S(N)(=O)=O)cc2)NC1=O (stereo not given) | 6.51 µM (active) | -37.4 | 
65 | Nc1cc(C(=O)O)c(Oc2ccc(Cl)cc2Cl)cc1C(=O)O | inactive | -11.5 | 
66 | Cc1cc(C)cc(N(CC(=O)NC2CCCCC2)C(=O)c2csnn2)c1 | 6.51 µM (active) | 3.85 | 
67 | CCOC(=O)C(NCCc1ccccc1F)(NC(C)=O)C(F)(F)F (stereo not given) | inactive | 0.435 | 
68 | CC(C)CCn1c(=O)c2sccc2n2c(CCCC(=O)N3CCC(N4CCCCC4)CC3)nnc12 | inactive |  | 
69 | CN(CC(=O)OCC(N)=O)S(=O)(=O)c1ccc(Cl)cc1 | inactive | -16.4 | 

Row | SMILES | Potency | cell number change [%] | lipid storage change, negative = inhibition
70 | COC(CCN(C)C)(c1ccccc1)c1ccccc1 | 0.184 µM (active) | -3.67 | 
71 | Cc1cc(=O)oc2c(C)c(OCC(=O)NCCCN3CCCC3=O)ccc12 | inactive | -21.7 | 
72 | COc1cc(OC)c(OC)cc1CN1CCCC(C(=O)N2CCCCC2)C1 (stereo not given) | inactive | -0.267 | 
73 | CCOC(=O)C1=C(C)NC2=C(C(=O)CCC2)C1c1cccs1 (stereo not given) | inactive | 25.2 | 
74 | Cc1cccc(NC(=O)Cn2c(=O)n(CCC(=O)NC3CCCC3)c(=O)c3ccccc32)c1 | inactive |  | 
75 | Cn1c2ccccc2c2nnc(SCC(=O)NC3CC3)nc21 | inactive | -0.952 | 
76 | CC1(C)N=C(/C=N/O)C=[N+]1[O-] | 6.51 µM (active) | -9.07 | 
77 | COCCNc1ncnc2nc[nH]c12 | inactive | 7.15 | 
78 | COc1ccc(CC(=O)OCC(=O)Nc2ccc(C(=O)Nc3ccc(OC)cc3)cc2)cc1 | inactive | 6.99 | 
79 | Cc1cc(C)nc(Sc2ccc([N+](=O)[O-])cc2[N+](=O)[O-])n1 | 16.4 µM (active) | -6.83 | 
80 | CCCN1CCN(C(=O)C2CCN(c3ncnc4c3nc3n4CCCCC3)CC2)CC1 | inactive | -18.8 | 
81 | CCOc1ccc(-n2c(=O)cc(N3CCN(c4ccc(F)cc4)CC3)[nH]c2=O)cc1 | inactive | 10.6 | 
82 | COCCN(C(=O)c1ccccc1F)c1nc(-c2ccc(OC)cc2)cs1 | inactive | -17.2 | 
83 | CCCc1cc(=O)n2[nH]c(C)c(-c3ccc(OC)cc3)c2n1 | 18.4 µM (active) | 16.5 | 
84 | Cc1cccn2c(=O)c3cc(C(=O)NCCc4ccccc4)sc3nc12 | inactive | -15.4 | 
85 | Cc1ccc2c(CN3CCN(Cc4ccccc4)CC3)cc(=O)oc2c1 | inactive | 22.5 | 
86 | CC(=O)NC(CC(=O)OC(C)C(=O)Nc1ncc(Cl)cc1Cl)c1ccccc1 (stereo not given) | inactive |  | 
87 | O=C(Cc1ccccc1[N+](=O)[O-])NCCc1ccc(F)cc1 | inactive | 16.5 | 
88 | COc1ccc(NC(=O)CN2CCC(C(=O)c3ccc(F)cc3)CC2)c(OC)c1 | inactive | -0.87 | 
89 | CCCn1c(N)c(C(=O)CN(C)CC(=O)Nc2c(Cl)cccc2Cl)c(=O)[nH]c1=O | inactive | -5.76 | 
90 | Cc1ccc(C(=O)Nc2nc(-c3ccccn3)cs2)s1 | 2.06 µM (active) | -8.64 | 
